# Source: the supplement of paper PMC6555819
# Legend:
# Experiment in all cases: PBM binding z-score (relative to random genomic background probes); higher = stronger binding; sequences stand for … in GC…GCGATTGACAGCGTAGAATGAAGG
# [1] = system: RARb homodimer (NR concentration 270 nM)
# Summary of the method: (§1)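 Each nuclear receptor dimer, without ligand, was incubated for 1 h on custom Agilent 4×180K protein-binding microarrays. Binding was detected with antibodies against each partner (one per run), and scanned fluorescence was regression-normalized. The binding z-scores are referenced to random human genomic background probes.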
# [2] = system: RARg:RXRa (NR concentration 270 nM, RXRa partner concentration 90 nM)
# Summary of the method: as §1
# [3] = system: RARg homodimer (NR concentration 270 nM)
# Summary of the method: as §1
# [4] = system: RXRa DBDmut IVT, anti-RXR (DBD mutation: RXRa K156A/R161A, NR concentration 90 nM)
# Summary of the method: as §1
# [5] = system: RXRa homodimer (NR concentration 180 nM)
# Summary of the method: as §1
# [6] = system: THRa:RXRa (NR concentration 90 nM, RXRa partner concentration 90 nM)
# Summary of the method: as §1
# [7] = system: THRa homodimer (NR concentration 90 nM)
# Summary of the method: as §1
# [8] = system: VDR:RXRa (NR concentration 270 nM, RXRa partner concentration 90 nM)
# Summary of the method: as §1
# [9] = system: VDR homodimer (NR concentration 270 nM)
# Summary of the method: as §1
Sequence,PBM binding z-score [1],PBM binding z-score [2],PBM binding z-score [3],PBM binding z-score [4],PBM binding z-score [5],PBM binding z-score [6],PBM binding z-score [7],PBM binding z-score [8],PBM binding z-score [9]
ATATGTAAGTTATCGGGTCATTCAGTTTGCGCAT,2.48,2.12,1.48,1.61,2.59,3.24,2.84,4.93,3.74
TAGTCTAGGTCATGCGGGCCAGTATAGTGTCGGC,3.13,3.77,4.69,0.748,3.08,3.29,1.67,2.86,0.86
CCGACTGGGGAAAGGTTACCATAACGCACAGCCA,1.86,1.66,0.984,-0.493,2.28,1.13,-0.224,0.901,-0.242
CGTCCAAGGTCAATGATAGGTCAGTGAAAGCATT,4.99,7.81,7.06,3.55,6.04,4.03,2.44,5.02,2.61
CCTTACGGATCACTGACAGGTTATAGCATTTGGA,0.537,0.614,0.579,0.744,0.347,0.372,0.628,0.456,0.612
GCTGCTAGGTCAACTGATAGTCAGCTAAAGCTCG,3.15,4.31,5.07,1.68,2.75,2.74,0.622,0.945,0.0089
CAAACTAGGTCAAGAGGTCACAGTCCGCTTCCCG,5.76,7.87,7.83,2.79,7.55,4.57,3.21,5.92,3.7
CTACCAAGGTGAATAAGGTCGTTGATTACTATTC,2.05,1.54,1.21,1.38,1.71,3.6,2.67,5.52,2.68
TCATATAGGTAATACAGGTGAGAGTCGGCATCTA,0.373,0.339,0.708,1.4,0.681,0.631,0.164,0.85,0.172
CCTACTGGGCCATCAGGTCATTGGTATCAACGTT,2.99,1.93,1.66,0.149,0.958,3.33,3.05,2.04,1.64
AGTCAAAGATCATCTAGGTAACGTAAGATATGCT,-0.47,0.163,0.343,-0.336,0.746,1.07,-0.24,0.0146,-0.621
CATTACGGGTCAAGGTTATAGCACGGGTGGTACG,3.78,5.08,5.37,1.61,6.03,3.51,1.29,3.96,2.04
TTTTGTAGATCAACAGGAGGTTAAGAAAGATCGA,0.787,1.04,0.47,-0.291,1.23,1.23,0.167,0.859,0.336
ACTCTTAGTTGAGACGAGGGCAACCGATAGGTTG,1.14,0.56,0.695,0.403,0.46,2.59,0.356,0.492,0.844
CGAACTAGGTCAAGGACAGTGGATCTCCGCACGC,3.1,3.74,4.5,1.34,2.41,3.05,2,1.22,0.315
TCACCAAGGTGAAGGTCGTTGATCCCTCTGTAGA,1.71,1.55,1.08,0.927,2.01,2.27,0.819,1.34,0.342
TCTAGCAGGCCAGAGGGCCACTCAAGAGGTACGG,-0.0244,-0.057,-0.117,-0.104,0.144,-0.545,-1.1,-0.505,-0.232
CCTGCCAGGTCAATGGTCAGCTAAAGCAGCTCGC,3.05,3.74,4.06,1.44,2.57,3.19,1.4,1.5,0.0635
CCTACTGGGCCACGGTCATTGATCAGTCAAAGCA,1.5,0.43,0.896,-1.25,-0.391,0.204,-0.144,-0.388,-0.135
TTACCAACGTGAAGGTCGTTGATCCCTCTGTAGA,1.24,0.301,0.15,0.665,1.17,1.04,0.438,1.09,1.3
CCTACTGGGCCACGAGAGGTCATTGATTCAGTGA,3.75,3.95,3.64,0.702,4.15,4,1.33,4.45,3.47
CCAGACCGGTGAGAAGGTAACTCAGCCTCGATTA,0.199,0.0096,0.0397,-0.539,-0.308,-0.0126,-0.0326,-0.163,0.281
TCTGCTAGGTCAGTTCGTCAGCTAACGAGCTGCC,1.84,2.16,3,0.634,0.516,1.2,-0.388,0.144,0.389
TATATTAGTTGAAGGGCAACCGACGAGTCCGTTT,1.37,0.983,1.22,0.547,0.884,0.415,-0.0239,0.939,1.91
GGGACGAGGGCATTCGAGTTGATAGCATGGCGAT,1.01,1.19,1.58,2.93,0.775,3.52,-0.0645,3.62,3.06
GGAACGAGGGCAAAGCTGATAGCATCTGTCGACG,0.567,1.03,1.5,2.13,0.836,0.546,-0.597,0.367,0.452
